Source: PubChem BioAssay AID2401 (Southern Research Specialized Biocontainment Screening …, 2010)
Out of some 2,200 compounds screened, about 530 (24%) were called active.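 How the source made its calls: active means inhibition above a set limit at one or more concentrations of the dose series; inactive means inhibition under that limit at every dose.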 Only a sample is shown. Potency and affinity values are given separately.

Assay: S. Typhimurium nonspecific reporter signal inhibition – Salmonella Typhimurium, GFP fluorescence, counter-screen for PhoP regulon inhibitor project, dose response (AID 2401);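 further: S. typhimurium with Mg-insensitive nmpC-GFP reporter grown at 10 µM Mg2+; drop in reporter fluorescence reflects general culture growth inhibition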
Conditions: 4 h; series mostly up to 150 µM; inhibition: at the top concentration

Structure (SMILES)	inhibition
COc1ccc(C(C)C)cc1S(=O)(=O)Nc1ccc(Cl)cn1	-19.4% (inactive)
O=C(Nc1cnc2ccccc2c1)N1CCOCC1	-17.8% (inactive)
CN(C)S(=O)(=O)Nc1ccc(C(=O)O)cc1	-28.6% (inactive)
c1ccc2c(C3=NNC(=NC4CCCCC4)SC3)c[nH]c2c1	11.5% (inactive)
O=C(CSc1nc2ccccc2o1)Nc1ccc(N2CCOCC2)cc1	1.64% (inactive)
CNc1nnc(-c2cccc(N(C)C)c2)s1	-16% (inactive)
O=S(=O)(c1ccccc1)N(CC(O)Cn1c2ccccc2c2ccccc21)c1ccccc1 (configuration not stated)	-17.4% (inactive)
CCCn1c(NCCO)nc2ccccc21	-16% (inactive)
COC(=O)C(CCSC)NC(=O)c1cccc([N+](=O)[O-])c1 (configuration not stated)	-14.9% (inactive)
Cc1ccc(CNC(=O)C2CCCN(S(=O)(=O)c3c(C)noc3C)C2)cc1 (configuration not stated)	-21.2% (inactive)
Cn1cccc1C(=O)OCc1csc(-c2ccccc2)n1	-2.51% (inactive)
Nc1ccc(C(=O)OCc2nc3ccccc3[nH]2)cc1	33.1% (inactive)
Cc1ccc(C)n1-c1cc([N+](=O)[O-])ccc1-n1ccnc1	-23.2% (inactive)
Cc1cc(-c2csc(NC(=O)c3ccccc3C(F)(F)F)n2)c(C)n1Cc1ccccc1	-0.27% (inactive)
Cc1nc(NCc2ccc3c(c2)OCO3)c2oc3ccccc3c2n1	6.07% (inactive)
Cc1scc(C(=O)O)c1-c1c(C(=O)O)csc1C	-32.6% (inactive)

Structure (SMILES)	inhibition
O=[N+]([O-])c1ccccc1/C=N/N1CCN(c2ccncc2S(=O)(=O)N2CCCCC2)CC1	-22.1% (inactive)
CCOc1ccc(C(=O)NC(=S)Nc2ccc(N3CCCCC3)cc2)cc1[N+](=O)[O-]	-0.74% (inactive)
CCOc1ccc(CSC(=N)N)cc1[N+](=O)[O-]	-21.6% (inactive)
CCOc1ccc(C(=O)Nc2ccccc2CC)cc1[N+](=O)[O-]	-8.16% (inactive)
COc1nc(-c2ccccc2)ccc1-c1noc(C)n1	-9.18% (inactive)
CCCc1cc(N2CCN(c3ccccn3)CC2)n2nc(C)c(-c3ccccc3)c2n1	-31% (inactive)
CCc1ccc(CNc2ccc(O)cc2)cc1	38.4% (inactive)
Nc1nc(N)nc(-c2ccccc2)n1	-20.8% (inactive)
CCn1c2ccccc2c2nnc(SCC(=O)Nc3ccc4c(c3)OCO4)nc21	-30.2% (inactive)
CCn1c2ccccc2c2cc(NC(=O)COc3ccccc3)ccc21	-22.1% (inactive)
CCn1cc(C(=O)O)c(=O)c2cnc(N3CCN(C(=S)NC(=O)c4ccc(Cl)cc4)CC3)nc21	-30.3% (inactive)
CCn1cc(C(=O)OCC(=O)Nc2ccc(S(=O)(=O)N3CCCC3)cc2)c(=O)c2ccc(C)nc21	-28.5% (inactive)
Cc1ccc(NC(=O)C(=O)NCCOc2ccccc2Cl)cc1	-9.68% (inactive)
O=C1CC(c2ccccc2)n2nc(NC(=O)c3ccccc3)nc2N1 (configuration not stated)	-8.71% (inactive)
Cc1ccccc1NC(=O)c1ccc(-n2cncn2)nc1	-18% (inactive)
Nc1cc(N)nc(SCC(=O)Nc2ccc3c(c2)OCCCO3)n1	-0.22% (inactive)
